# Source: ChEMBL document CHEMBL3988442, “University of Dundee, Small-Polar-MMV Screening Library” (2021)
# Hit rate of the full screen: of about 67,000 compounds, about 300 (0.45%) showed an effect of 50% or more. Many of the other results were omitted from the sample, so strong results are more common in it than they were.
# Biological target: Polyketide synthase Pks13 (Mycobacterium tuberculosis (strain ATCC 25618 / H37Rv)) (UniProt I6X8D2)
# Experiment: Mycobacterium tuberculosis Polyketide synthase 13 Thioesterase (PKS13)
# Format: functional
# Set-up: scale not given: in the data most compounds retested in dose-response had high values
# Settings: 30 µM
# Sequence of Polyketide synthase Pks13 (Mycobacterium tuberculosis (strain ATCC 25618 / H37Rv)) (I6X8D2 whole entry): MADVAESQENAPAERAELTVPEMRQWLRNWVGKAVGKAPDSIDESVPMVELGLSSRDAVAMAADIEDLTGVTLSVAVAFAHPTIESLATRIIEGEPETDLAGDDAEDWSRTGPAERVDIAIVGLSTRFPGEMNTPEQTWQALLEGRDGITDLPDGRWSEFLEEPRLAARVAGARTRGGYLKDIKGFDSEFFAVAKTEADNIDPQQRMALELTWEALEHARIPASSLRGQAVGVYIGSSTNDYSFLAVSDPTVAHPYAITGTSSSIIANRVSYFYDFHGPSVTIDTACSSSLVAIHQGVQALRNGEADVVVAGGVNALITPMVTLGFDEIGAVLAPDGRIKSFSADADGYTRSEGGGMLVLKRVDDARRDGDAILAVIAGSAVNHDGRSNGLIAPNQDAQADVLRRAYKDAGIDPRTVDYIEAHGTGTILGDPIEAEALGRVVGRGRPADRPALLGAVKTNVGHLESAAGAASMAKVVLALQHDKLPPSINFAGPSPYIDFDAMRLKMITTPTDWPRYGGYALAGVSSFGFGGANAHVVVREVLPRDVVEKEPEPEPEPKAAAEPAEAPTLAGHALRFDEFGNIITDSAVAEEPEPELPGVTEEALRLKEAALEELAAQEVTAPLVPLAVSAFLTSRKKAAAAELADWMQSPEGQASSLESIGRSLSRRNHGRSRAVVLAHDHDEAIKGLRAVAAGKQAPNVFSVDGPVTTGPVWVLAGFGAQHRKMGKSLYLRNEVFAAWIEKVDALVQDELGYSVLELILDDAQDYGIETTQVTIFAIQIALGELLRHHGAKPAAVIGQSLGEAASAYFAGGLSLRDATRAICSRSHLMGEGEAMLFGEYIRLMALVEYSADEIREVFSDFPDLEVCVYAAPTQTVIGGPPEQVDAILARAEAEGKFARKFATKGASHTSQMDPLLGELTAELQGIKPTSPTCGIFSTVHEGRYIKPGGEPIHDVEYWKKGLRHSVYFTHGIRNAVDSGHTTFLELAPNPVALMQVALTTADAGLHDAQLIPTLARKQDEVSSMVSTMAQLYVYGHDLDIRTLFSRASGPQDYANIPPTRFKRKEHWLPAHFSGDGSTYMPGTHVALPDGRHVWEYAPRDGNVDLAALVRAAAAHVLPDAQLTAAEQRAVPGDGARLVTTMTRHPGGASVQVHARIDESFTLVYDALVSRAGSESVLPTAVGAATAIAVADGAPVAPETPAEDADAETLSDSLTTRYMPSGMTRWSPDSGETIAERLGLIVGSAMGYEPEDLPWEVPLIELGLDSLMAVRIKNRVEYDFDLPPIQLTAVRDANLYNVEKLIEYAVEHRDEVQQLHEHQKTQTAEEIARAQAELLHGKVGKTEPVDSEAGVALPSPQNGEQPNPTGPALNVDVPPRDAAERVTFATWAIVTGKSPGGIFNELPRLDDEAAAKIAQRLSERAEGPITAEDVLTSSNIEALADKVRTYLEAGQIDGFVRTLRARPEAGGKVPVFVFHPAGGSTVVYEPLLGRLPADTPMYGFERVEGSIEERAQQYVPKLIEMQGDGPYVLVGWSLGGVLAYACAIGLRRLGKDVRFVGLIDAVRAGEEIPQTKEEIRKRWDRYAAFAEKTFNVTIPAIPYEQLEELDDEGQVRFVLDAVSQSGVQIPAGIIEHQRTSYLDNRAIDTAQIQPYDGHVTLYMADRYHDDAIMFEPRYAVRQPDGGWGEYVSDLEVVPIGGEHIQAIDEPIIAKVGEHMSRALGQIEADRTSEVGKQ
row,SMILES,Percent Effect
1,COc1cccc(-c2noc(-c3ccc(NCC(C)C)nc3)n2)c1OC,66%
2,N#Cc1cccnc1N1CCCC(CO)(Cc2ccc(F)cc2)C1 (centres undefined),-5.66%
3,CC/C=C(\C)CN1CCC(CNC(=O)c2ccnc(N)c2)C1 (centres undefined),-25.3%
4,CCOCCN1Cc2ncn(C)c2C(COCC2CCOCC2)C1 (centres undefined),55.1%
5,c1cncc(CN2CCN3C[C@H](Oc4cncnc4)C[C@H]3C2)c1,0.84%
6,CC(NC(=O)Nc1cccnc1N1CCCC1)c1ccncc1 (centres undefined),0.204%
7,CNC(=O)N1C[C@H]2CC[C@@]3(N=C(c4ccccc4)NC3=O)[C@H]2C1,-17.2%
8,O=C(NC1CCCC1)[C@@H]1CN(Cc2nccs2)C[C@H]2OCC[C@H]21,-23.6%
9,c1ccc(NC[C@@H]2CCC[C@@H]3CN(Cc4cccnc4)C[C@@H]32)nc1,-17.4%
10,COCCN1C[C@H]2CCN(C(=O)c3cc(C)on3)CC[C@H]2S1(=O)=O,-423%
11,Cc1noc(C)c1CN1C[C@@H]2CCCO[C@@H]2[C@H](Nc2ccccn2)C1,-22.7%
12,Cc1nc(O)cc(CNC(=O)CC[C@@H]2CCCN3CCCC[C@H]23)n1,-2.37%
13,CNC(=O)[C@H]1C[C@@H]2CN(S(=O)(=O)c3ccc(OC)cc3)C[C@@H]2N1C,-0.271%
14,COc1ccccc1C(=O)Nc1ccc([C@@H](O)[C@H]2COCC(=O)N2)cc1,3.39%
15,Cn1ccnc1C(=O)N1C[C@@H]2CCN(c3cnccn3)C[C@@H]2C1,124%
16,Fc1cnc(N2CCO[C@H]3CN(CC4CCCC4)C[C@H]32)nc1,-14.5%
17,N[C@@H]1c2ccccc2C2(CCN(C(=O)c3ccccc3O)CC2)[C@H]1O,1.94%
18,Cc1noc(CNc2ccc(CC(=O)N3CCSCC3)cc2)n1,70.3%
19,Cc1cccc(C(C)CNS(=O)(=O)CCCC#N)c1 (centres undefined),50.7%
20,Cc1noc([C@@H]2C[C@H]3OCC[C@H]3N(S(C)(=O)=O)C2)n1,-22.1%
21,Cc1ccc(N2CCCC3(COCCN(c4nccs4)C3)C2)nn1 (centres undefined),-10.9%
22,COCC(=O)N1CCc2cccc(S(=O)(=O)N3CCOCC3)c2C1,-3.94%
23,Cc1nc(CO[C@H]2CN(C(=O)c3ccc[nH]3)[C@@H]3COC[C@H]23)cs1,-11.9%
24,O=C(O)C1c2nc[nH]c2CCN1Cc1ccc(-c2ccccc2)s1 (centres undefined),-9.34%
25,Cc1nc(CNC(=O)NC(C)c2ccc3c(c2)OCCCO3)cs1 (centres undefined),-3.62%
26,CC(=O)c1cc(CN2C[C@H]3CC[C@@H]2CN(S(=O)(=O)N(C)C)C3)cs1,-12.2%
27,Cc1cnc(C(=O)N2C[C@H]3CN(Cc4cccnc4)C[C@H]3C2)cn1,-17.6%

row,SMILES,Percent Effect
1,CCCn1c(N2CCCCC2)nc2c(C)nn(C)c2c1=O,14%
2,Cc1noc([C@@H]2C[C@H]3OCC[C@H]3N(S(=O)(=O)c3cccnc3)C2)n1,56.3%
3,CC1(C(=O)NCc2cccnc2Oc2ccc(F)cc2F)CCCNC1 (centres undefined),-16.5%
4,Cc1nccn1CC1CCCN1CCCc1nc(-c2cccs2)no1 (centres undefined),-4.96%
5,Nc1cc(C(=O)NCC2CCN(Cc3ccncc3F)C2)ccn1 (centres undefined),141%
6,COc1ccc(C(=O)N2CC[C@@H]3[C@H](CC2)N(C)CCS3(=O)=O)cc1,-17.1%
7,CC(=O)N1N=C(c2ccco2)OC1C(=O)NCCc1ccc(O)cc1 (centres undefined),8.81%
8,CSCc1ccc(N2CCC(C(O)CC(C)C)CC2)nc1 (centres undefined),6.3%
9,CC(C)N1CCCC(c2cc(C(F)(F)F)nc3nccn23)C1 (centres undefined),24.5%
10,CC(C)(C)OCCN1CCCC1c1nc(Cc2ccc(F)cc2)no1 (centres undefined),74.9%
11,CCNc1nc(-c2cccnc2)c(-c2ccnc(NS(C)(=O)=O)n2)s1,17.5%
12,CCc1nccn1CC(=O)N1C[C@H]2CC[C@@H]1CN(C(=O)N(C)C)C2,-13.8%
13,Cn1cc(NC(=O)c2ccccn2)cc(Cl)c1=O,-33.4%
14,Cn1cnc(-c2nc(C(=O)NCC3CCCO3)c3ccccn23)c1 (centres undefined),5.5%
15,Cc1cnc(N2CCC(c3ccccc3)CC2)nc1-c1ccnn1C,-31.6%
16,Cc1cc(S(=O)(=O)Nc2cccc(I)c2)sc1C(=O)O,70%
17,Cc1nc(-c2ccc(Cl)s2)sc1C(=O)NC(C)(C)C(N)=O,59.7%
18,COCCNC(=O)c1cc(-c2cc[nH]n2)n2ccccc12,47.6%
19,CN(Cc1ccco1)C[C@H]1OC[C@@H]2CCN(Cc3cccs3)C[C@@H]21,-7.96%
20,CCCc1ccc(C(=O)N2CCc3c(nc(C)nc3N(C)C)C2)cc1,6.78%
21,Cc1cc(N2CCN(C(=O)[C@@H]3C[C@@H]4C=C[C@H]3C4)CC2)cc(C)n1,-10.7%
22,Cc1ncc(CNCC(C)O)c2cc(C(=O)c3ccc(Br)cc3)oc12 (centres undefined),53.8%
23,O=C(O)[C@]12CCCN(Cc3cccnc3)[C@@H]1CCN(c1cnccn1)C2,10.4%
24,c1cncc(COC[C@H]2CC[C@H]3[C@H](CCN3Cc3cccs3)O2)c1,-37.9%
25,Cc1cnn(CC(C)NCC(=O)NCCOc2ccccc2)c1 (centres undefined),95.2%
26,COc1cc2nc(NCc3scnc3C)nc(N)c2cc1OC,12.1%
27,Cc1ncc(CNCCO)c2cc(C(=O)c3ccc(Br)cc3)oc12,-1.68%
